Design in all cases: scale not given: direction of the effect not stated beside the values
Assay [1] concerns the target Protein translocase subunit SecA (Escherichia coli (strain K12)) (UniProt P10408). Put plainly: Assay to Identify E. coli SecA ATPase Inhibitors. It is filed as functional. The settings on record: 30 µM.
In assay [2] the target is T1, Ubiquitin-activating enzyme e1, putative (Leishmania donovani (strain BPK282A1)) (UniProt E9BSI1).
T1 sequence (whole entry): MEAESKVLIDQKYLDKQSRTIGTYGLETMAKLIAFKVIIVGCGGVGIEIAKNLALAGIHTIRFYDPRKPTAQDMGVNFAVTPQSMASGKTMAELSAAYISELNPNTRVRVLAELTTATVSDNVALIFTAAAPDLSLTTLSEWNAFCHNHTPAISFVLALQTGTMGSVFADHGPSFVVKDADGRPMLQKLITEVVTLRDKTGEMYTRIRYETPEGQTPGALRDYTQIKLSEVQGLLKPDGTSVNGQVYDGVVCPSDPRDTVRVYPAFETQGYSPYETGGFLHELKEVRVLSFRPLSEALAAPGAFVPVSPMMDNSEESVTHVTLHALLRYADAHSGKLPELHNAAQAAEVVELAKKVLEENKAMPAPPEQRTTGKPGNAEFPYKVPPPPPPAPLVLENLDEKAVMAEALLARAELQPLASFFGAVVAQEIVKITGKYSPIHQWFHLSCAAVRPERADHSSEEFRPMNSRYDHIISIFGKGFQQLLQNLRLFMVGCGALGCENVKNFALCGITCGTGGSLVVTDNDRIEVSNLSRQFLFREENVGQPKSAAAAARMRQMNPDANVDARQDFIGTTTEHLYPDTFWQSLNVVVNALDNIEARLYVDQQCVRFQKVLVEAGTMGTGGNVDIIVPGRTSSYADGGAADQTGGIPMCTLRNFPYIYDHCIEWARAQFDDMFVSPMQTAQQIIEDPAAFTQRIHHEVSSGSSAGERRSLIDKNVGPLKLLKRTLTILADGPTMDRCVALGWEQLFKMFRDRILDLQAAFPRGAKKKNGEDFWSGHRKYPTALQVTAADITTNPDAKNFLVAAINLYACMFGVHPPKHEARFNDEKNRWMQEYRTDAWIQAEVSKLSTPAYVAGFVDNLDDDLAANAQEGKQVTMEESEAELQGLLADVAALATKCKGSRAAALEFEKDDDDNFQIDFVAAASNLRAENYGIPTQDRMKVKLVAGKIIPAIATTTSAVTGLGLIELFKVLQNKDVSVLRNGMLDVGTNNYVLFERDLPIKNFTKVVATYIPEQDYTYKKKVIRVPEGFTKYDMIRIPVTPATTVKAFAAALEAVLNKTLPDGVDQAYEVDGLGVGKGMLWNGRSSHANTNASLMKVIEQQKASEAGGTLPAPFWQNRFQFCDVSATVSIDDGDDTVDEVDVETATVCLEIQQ
Put plainly: Leishmania donovani Ubiquitin Activating Enzyme (LdE1). The settings on record: 30 µM. It counts as functional.

The target in assay [3] is AMP-activated protein kinase, AMPK (Homo sapiens) (UniProt P54646+O43741+P54619+Q9UGJ0+Q9Y478+Q13131+Q9UGI9). The experiment in a line: AMP-dependent Kinase enzyme assay. An in vitro enzyme assay that detects ADP turnover that is directly proportional to AMPK activity. This uses naive AMPK that is activated during the assay with MK-8722. It is filed as functional. The settings on record: 30 µM.

The target in assay [4] is Sialic acid-binding Ig-like lectin 9 (Homo sapiens) (UniProt Q9Y336). The experiment in a line: Hs-Siglec9 ALPHAscreen SOP 20170721. The settings on record: 10 µM.
Sialic acid-binding Ig-like lectin 9 (Homo sapiens), sequence (Q9Y336 whole entry): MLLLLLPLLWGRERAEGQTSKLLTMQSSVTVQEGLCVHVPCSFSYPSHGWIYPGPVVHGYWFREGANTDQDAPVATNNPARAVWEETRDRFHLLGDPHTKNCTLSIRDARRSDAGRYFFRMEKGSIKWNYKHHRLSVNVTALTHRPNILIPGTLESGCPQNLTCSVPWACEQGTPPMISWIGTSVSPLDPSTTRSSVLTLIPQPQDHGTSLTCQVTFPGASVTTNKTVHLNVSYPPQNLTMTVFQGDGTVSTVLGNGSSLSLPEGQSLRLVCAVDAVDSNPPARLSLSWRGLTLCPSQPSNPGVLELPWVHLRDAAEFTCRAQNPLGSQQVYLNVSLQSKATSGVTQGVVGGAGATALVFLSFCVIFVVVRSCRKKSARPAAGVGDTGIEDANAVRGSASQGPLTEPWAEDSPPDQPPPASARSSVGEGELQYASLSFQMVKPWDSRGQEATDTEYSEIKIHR
Assay [5] relates to Trypanosoma cruzi. The experiment in a line: Trypanosoma cruzi phosphomannomutase and mannose-1-phosphate guanylyltransferase assay. It counts as functional. To be noted: 10 µM.
Assay [6] addresses T2, Arginase-2, mitochondrial (Homo sapiens) (UniProt P78540).
T2 sequence (whole entry): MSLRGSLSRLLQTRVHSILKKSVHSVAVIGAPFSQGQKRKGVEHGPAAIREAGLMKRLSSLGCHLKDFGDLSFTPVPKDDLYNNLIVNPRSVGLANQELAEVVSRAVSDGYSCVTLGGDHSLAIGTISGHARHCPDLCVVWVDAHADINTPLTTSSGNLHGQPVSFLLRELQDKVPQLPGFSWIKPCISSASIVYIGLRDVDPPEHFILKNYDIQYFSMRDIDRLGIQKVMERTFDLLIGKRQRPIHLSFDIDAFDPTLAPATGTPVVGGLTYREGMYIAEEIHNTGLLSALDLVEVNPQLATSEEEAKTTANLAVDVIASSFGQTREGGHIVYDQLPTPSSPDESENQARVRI
Put plainly: in vitro enzyme assay to detect the production of urea directly proportional to the activity of Arginase II. Note: in the data most compounds retested in dose-response had high values. It is filed as functional. The settings on record: 33.3 µM.

In assay [7] the target is T3, Proteasome subunit beta (Trypanosoma cruzi) (UniProt O96673).
T3 sequence (whole entry): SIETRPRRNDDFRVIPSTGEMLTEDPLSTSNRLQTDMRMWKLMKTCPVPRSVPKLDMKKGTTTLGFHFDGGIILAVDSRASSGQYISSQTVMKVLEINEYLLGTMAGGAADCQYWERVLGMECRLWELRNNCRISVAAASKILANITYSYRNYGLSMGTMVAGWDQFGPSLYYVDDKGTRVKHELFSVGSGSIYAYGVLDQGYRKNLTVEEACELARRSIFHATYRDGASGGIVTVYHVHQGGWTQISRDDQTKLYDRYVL
Put plainly: Trypanosoma cruzi proteasome chymotrypsin-like activity (TcProtChymo) assay. Note: in the data most compounds retested in dose-response had high values. It counts as functional. The settings on record: 9.37 µM.

For assay [8], the species on record is Homo sapiens. Put plainly: To identify inhibition of the IFN signalling (Jak-Stat) pathway via expression of an eGFP reporter gene under the control of an IFN-stimulated response element (ISRE) containing MxA promoter. To be noted: 30 µM. It is filed as functional. In general terms: In a reporter assay the amount or activity of a reporter protein is the signal.

The target in assay [9] is T4, Tyrosyl-tRNA synthetase, putative (Trypanosoma cruzi (strain CL Brener)) (UniProt Q4DSP6).
T4 sequence (whole entry): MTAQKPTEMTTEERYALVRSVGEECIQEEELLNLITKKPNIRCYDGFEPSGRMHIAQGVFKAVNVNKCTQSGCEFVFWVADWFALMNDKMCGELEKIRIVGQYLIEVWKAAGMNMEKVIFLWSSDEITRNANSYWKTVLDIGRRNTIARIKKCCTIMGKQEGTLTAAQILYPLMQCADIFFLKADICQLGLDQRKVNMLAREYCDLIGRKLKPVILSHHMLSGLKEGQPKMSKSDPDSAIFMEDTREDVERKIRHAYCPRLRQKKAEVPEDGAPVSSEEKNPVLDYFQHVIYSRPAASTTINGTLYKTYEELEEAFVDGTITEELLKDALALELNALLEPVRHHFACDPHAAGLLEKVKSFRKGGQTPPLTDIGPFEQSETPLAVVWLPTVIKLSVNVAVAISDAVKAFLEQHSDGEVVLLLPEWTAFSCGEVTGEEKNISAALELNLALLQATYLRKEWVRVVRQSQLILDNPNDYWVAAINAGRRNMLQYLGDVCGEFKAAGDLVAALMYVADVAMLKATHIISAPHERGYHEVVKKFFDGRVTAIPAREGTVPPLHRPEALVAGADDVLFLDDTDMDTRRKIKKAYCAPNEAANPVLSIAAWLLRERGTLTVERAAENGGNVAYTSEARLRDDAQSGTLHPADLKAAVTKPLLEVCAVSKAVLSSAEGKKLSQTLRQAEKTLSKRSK
Put plainly: Trypanosoma cruzi tyrosyl tRNA synthetase (TcYRS) _High Tyrosine SOP. Note: in the data most compounds retested in dose-response had high values. It counts as functional. The settings on record: 30 µM.

The target in assay [10] is T4, Tyrosyl-tRNA synthetase, putative (Trypanosoma cruzi (strain CL Brener)). The experiment in a line: Trypanosoma cruzi tyrosyl tRNA synthetase (TcYRS) SOP. It counts as functional. The settings on record: 30 µM.
For assay [11], the target named is Chromo domain-containing protein 1 (Saccharomyces cerevisiae (strain ATCC 204508 / S288c) (Baker's yeast)) (UniProt P32657). Put plainly: ScCHD-1 Enzyme Inhibition Assay. Note: in the data most compounds retested in dose-response had high values. It counts as functional. To be noted: 30 µM.
Chromo domain-containing protein 1 (Saccharomyces cerevisiae (strain ATCC 204508 / S288c) (Baker's yeast)), sequence (P32657 whole entry, the tested form may be a part): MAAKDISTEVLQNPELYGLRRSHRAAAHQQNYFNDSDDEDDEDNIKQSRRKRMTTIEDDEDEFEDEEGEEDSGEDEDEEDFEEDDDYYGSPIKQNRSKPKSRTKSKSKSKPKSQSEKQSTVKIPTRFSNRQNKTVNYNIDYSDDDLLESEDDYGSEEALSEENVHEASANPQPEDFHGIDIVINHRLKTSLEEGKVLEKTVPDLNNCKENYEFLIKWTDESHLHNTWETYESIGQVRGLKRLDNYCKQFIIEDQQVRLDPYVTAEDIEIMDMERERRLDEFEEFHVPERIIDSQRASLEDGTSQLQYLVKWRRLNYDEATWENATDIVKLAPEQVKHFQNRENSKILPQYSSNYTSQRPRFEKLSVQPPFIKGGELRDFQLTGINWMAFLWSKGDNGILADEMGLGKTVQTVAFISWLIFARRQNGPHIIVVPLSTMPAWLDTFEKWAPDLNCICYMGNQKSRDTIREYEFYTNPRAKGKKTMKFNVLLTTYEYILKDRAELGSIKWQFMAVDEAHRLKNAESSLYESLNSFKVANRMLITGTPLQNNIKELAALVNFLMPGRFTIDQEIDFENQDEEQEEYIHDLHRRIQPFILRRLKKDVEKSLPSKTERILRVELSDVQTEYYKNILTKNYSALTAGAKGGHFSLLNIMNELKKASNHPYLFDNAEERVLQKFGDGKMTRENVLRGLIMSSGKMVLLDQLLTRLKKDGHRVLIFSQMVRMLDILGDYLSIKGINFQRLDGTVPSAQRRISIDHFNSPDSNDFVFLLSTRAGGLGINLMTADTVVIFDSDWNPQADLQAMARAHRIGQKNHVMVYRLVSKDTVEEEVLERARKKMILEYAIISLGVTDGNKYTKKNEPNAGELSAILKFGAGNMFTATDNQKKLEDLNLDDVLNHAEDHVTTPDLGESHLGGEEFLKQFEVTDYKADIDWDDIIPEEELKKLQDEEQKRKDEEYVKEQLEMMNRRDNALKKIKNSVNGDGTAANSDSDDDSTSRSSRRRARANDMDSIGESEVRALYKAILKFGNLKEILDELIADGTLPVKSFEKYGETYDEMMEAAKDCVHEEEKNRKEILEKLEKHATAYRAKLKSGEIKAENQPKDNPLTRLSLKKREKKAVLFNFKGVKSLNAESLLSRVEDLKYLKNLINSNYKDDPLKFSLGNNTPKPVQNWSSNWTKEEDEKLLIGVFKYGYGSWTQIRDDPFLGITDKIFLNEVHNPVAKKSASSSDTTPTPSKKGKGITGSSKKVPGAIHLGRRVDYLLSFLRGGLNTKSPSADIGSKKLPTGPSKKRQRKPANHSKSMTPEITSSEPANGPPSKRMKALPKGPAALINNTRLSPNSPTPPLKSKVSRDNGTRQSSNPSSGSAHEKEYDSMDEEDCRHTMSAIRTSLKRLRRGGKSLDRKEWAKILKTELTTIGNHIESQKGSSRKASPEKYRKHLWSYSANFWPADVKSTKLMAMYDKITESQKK

Eight compounds from ChEMBL document CHEMBL3988442, “University of Dundee, Small-Polar-MMV Screening Library” (2021) can be followed below.

For some of these results: Results with a measured potency or affinity are listed apart.

Protein translocase subunit SecA (Escherichia coli (strain K12)), sequence (P10408 whole entry): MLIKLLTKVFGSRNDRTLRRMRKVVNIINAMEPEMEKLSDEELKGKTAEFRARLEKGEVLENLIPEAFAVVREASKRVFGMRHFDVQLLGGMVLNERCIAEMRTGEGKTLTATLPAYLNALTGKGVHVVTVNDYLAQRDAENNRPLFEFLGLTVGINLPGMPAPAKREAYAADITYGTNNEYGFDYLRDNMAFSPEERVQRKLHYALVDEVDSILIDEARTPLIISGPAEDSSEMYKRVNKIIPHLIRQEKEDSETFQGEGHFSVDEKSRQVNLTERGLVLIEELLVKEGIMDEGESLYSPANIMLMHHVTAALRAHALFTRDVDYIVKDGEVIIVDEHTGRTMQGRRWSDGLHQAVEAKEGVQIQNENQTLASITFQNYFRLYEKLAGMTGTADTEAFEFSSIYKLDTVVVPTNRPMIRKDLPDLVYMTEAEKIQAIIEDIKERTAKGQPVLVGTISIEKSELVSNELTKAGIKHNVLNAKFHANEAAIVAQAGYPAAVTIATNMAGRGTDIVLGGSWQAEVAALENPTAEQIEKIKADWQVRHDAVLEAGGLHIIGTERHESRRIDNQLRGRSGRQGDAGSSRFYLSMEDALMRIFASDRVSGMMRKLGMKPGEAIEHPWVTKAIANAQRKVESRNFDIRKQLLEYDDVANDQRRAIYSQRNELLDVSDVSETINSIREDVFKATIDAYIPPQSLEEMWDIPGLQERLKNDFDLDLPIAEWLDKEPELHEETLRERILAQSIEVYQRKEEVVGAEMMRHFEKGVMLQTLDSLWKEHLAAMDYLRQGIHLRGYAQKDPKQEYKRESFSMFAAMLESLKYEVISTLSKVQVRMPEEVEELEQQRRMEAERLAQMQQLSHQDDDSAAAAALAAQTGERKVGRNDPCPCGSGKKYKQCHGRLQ

In the case of `CC(C)CCN1CC2(CCCN(C(=O)c3cscn3)C2)CCC1=O` (stereo not drawn), the Percent Effect is -3.18% in assay [1]; 7.79% in assay [2]; 1.5% in [3]; 11.5% in [4]; 4.82% in assay [5]; -66.2% in assay [6]. Besides, the Percent Effect in [7] is 8.98%; in assay [8], -4.77%; in [9], 5.38%; in assay [10], 13.6%; in assay [11], -0.298%.
Turning to `CCOC(=O)N1CCN(Cc2ccc(OCc3nccn3C)cc2)CC1`, the Percent Effect in [1] is -5.3%; in [2], 23.4%; in assay [3], 3.48%; in [4], -0.124%; in assay [5] it was 0.562%; in [6] it was 1.42%. In addition, the Percent Effect is 13.7% in assay [7]; 11.1% in [8]; 9.71% in assay [9]; 14.6% in assay [10]; -7.78% in assay [11].
For `CCC(C)(C)NC(=O)Cn1nc(C)nc1-c1cccc(C)c1`, the Percent Effect in [1] is -4.79%; in assay [2], 20.8%; in [3], 3.98%; in assay [4], -4.39%; in assay [5] it was -3%; in [6] it was 1.07%. Further, the Percent Effect in assay [7] was 7.26%; in assay [8] it was 14.5%; in [9], 9.71%; in [10] it was 21.9%; in [11] it was -6.87%.
As to `CCS(=O)(=O)c1ccc(N2CCC(NC(=O)c3cnn(C)c3)CC2)cc1`, the Percent Effect is -5.94% in [1]; 2.67% in [2]; -5.84% in [3]; 34.3% in assay [4]; 10.2% in assay [5]; -2.08% in assay [6]. In addition, the Percent Effect in assay [7] is 16.2%; in [8], 21.8%; in [9], 1.64%; in [10], 13.6%; in assay [11], -5.47%.
Consider `CCc1nc(CN2CCCC(N(C)Cc3cnc(C)s3)C2)no1` (stereo not drawn), for which the Percent Effect in [1] was -0.97%; in [2] it was -5.48%; in [3] it was -1.7%; in assay [4], 3.08%; in [5], 0.979%; in [6] it was 0.455%. Also, the Percent Effect in [7] was 18.8%; in assay [8], -15.8%; in assay [9], 2.15%; in assay [10], 0%; in [11], -0.829%.
With `Cc1cc(S(=O)(=O)N2CCCc3ccc(F)cc32)sc1C(=O)O`, the Percent Effect is -6.14% in assay [1]; 0% in [2]; 3.45% in [3]; 0.802% in assay [4]; -1.85% in assay [5]; 4.69% in [6]. Also, the Percent Effect in assay [7] was 1.74%; in [8] it was 12.6%; in assay [9], -23.5%; in assay [10], -33.3%; in [11] it was -2.04%.
Consider `CC(=O)N(Cc1ncc(C)o1)C1CCN(Cc2ccncc2Cl)C1` (stereo not drawn), for which the Percent Effect in assay [1] was -2.28%; in assay [2], 15.6%; in assay [3] it was -3.8%; in assay [4], -0.636%; in assay [5] it was 3.62%; in assay [6], 1.05%. Besides, the Percent Effect in assay [7] is 11.2%; in assay [8] it was -2.79%; in [9], 11.4%; in assay [10] it was 30.6%; in assay [11] it was -18.4%.
For the compound `Cc1nn(C)c(C)c1CNC1CCOc2ccccc21` (stereo not drawn), the Percent Effect is -2.99% in [1]; 5.41% in assay [2]; -3.93% in [3]; -3.92% in assay [4]; -4.01% in assay [5]; -1.74% in assay [6]. In addition, the Percent Effect in assay [7] was 13.7%; in assay [8], 20%; in [9] it was 0%; in assay [10], 8.64%; in [11] it was -2.87%.
